A short description of assay [1]: inhibitors of TNFa-induced NFkB p65 translocation, primary screen, imaging, HUVEC, MLSMR starter and 10KST1 sets (AID 438;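 active = inhibition above 20% together with a positive visual image hit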;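 also: compound added about 3h40 before a 20 min TNFalpha stimulation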;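 as to inhibition: signal is the nuclear over cytoplasmic p65 intensity ratio per well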). The conditions noted are these: HUVEC TNFa-induced p65 nuclear translocation; cell count: measured here: nuclei count (cytotoxicity indicator), at 2.08 µM; inhibition: at 2 µM, stronger effect = higher value, 0% TNFa-plus-vehicle, 100% no-TNFa wells.
Assay [2] is described as follows: reduction of polyQ htt aggregates in cells – imaging, exon1htt(103Q)mCFP cells, high-content imaging, primary screen (AID 483;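 active = visual image review flags a hit and inhibition of aggregation exceeds 20%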;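 also: compound exposure lasted 3 days before fixation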;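 as to nuclei count: percent of the per-plate median nuclei count of sample wells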). To be noted: exon1htt(103Q)mCFP cell line, aggregate imaging, at 2 µM; inhibition of aggregation: stronger effect = higher value; nuclei count: measured here: cell count, toxicity.
The nature of assay [3]: endothelial E-selectin expression blockers – imaging, HUVEC, immunofluorescence, MLSMR starter and 10KST1 sets, primary screen (AID 487;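 active = visually confirmed hit in the image check and inhibition above 20%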;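 as to inhibition: signal is fraction of cell area covered by stained E-selectin grains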;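 as to nuclei count: 100% = median nuclei count of all wells on the same plate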). To be noted: HUVEC TNFalpha-induced E-selectin immunofluorescence imaging, at 2 µM; inhibition: stronger effect = higher value; nuclei count: measured here: cell number, toxicity.
For assay [4], the target named is Voltage-gated potassium channel subunit beta-2 (Rattus norvegicus) (UniProt P62483). Briefly: inhibitors of rat Kvbeta2 reductase activity – biochemical, NADPH fluorescence, primary screen (AID 622).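 Also: slope of raw intensity against log time taken from 70 to 1610 s.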 The conditions noted are these: recombinant KvBeta, 4-cyanobenzaldehyde reduction, at 10 µM, stronger effect = higher value.
Chain of Voltage-gated potassium channel subunit beta-2 (Rattus norvegicus) (P62483 whole entry, looked up): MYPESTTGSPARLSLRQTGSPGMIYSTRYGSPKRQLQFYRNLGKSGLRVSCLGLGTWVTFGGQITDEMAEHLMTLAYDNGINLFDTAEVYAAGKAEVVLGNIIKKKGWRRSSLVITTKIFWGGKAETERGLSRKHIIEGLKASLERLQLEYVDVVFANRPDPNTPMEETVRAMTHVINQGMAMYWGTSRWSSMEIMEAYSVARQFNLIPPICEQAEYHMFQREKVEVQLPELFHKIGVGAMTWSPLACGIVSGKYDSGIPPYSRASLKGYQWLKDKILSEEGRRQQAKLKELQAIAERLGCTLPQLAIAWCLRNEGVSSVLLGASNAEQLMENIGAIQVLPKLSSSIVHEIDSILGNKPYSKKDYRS
For assay [5] the target is unchanged. Briefly: enhancers of rat Kvbeta2 NADPH turnover – biochemical, NADPH fluorescence, primary screen (AID 623;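 active = NADPH fluorescence slope more negative than the mean of all samples by about 3 SD, 99.7% confidence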;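 also: fluorescence intensity change per second fitted from 20 to 320 s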). To be noted: Recombinant KvBeta, NADPH fluorescence decrease slope, 10 min; at 10 µM; stronger effect = lower value.
In assay [6] the target is Alpha-2C adrenergic receptor (Homo sapiens) (UniProt P18825). Briefly: compounds altering alpha2C-coupled GIRK flux – cell-based, HEK293 alpha2C/GIRK1/2, thallium flux, primary screen (AID 624;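 active = fluorescence slope after compound addition differing from the mean of all screened samples at 99.7% confidence, in either direction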;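 also: slope of fluorescence ratio to pre-addition baseline per second over 15 to 24 s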). To be noted: thallium flux BTC fluorescence, at 10 µM, actives lie on both sides.
Chain of Alpha-2C adrenergic receptor (Homo sapiens) (P18825 whole entry, looked up): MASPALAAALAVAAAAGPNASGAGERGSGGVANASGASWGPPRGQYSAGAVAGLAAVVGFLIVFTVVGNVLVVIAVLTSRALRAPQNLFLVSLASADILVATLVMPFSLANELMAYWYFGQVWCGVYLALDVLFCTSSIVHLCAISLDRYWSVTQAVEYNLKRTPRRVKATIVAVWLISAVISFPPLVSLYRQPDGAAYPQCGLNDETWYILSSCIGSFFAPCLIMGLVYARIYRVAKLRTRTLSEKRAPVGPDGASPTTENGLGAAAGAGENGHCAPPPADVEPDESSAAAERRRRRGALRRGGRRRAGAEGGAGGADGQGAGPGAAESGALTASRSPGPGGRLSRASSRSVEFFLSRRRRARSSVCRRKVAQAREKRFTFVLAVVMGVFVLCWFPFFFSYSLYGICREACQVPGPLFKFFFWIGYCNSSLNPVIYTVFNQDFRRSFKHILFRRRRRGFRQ
Assay [7] is described as follows: blockers of RIG-like receptor reporter activation – cell-based, Sendai virus stimulus, luciferase, 10K MLSCN set, TLR/RLR signaling modifier project, primary screen (AID 602276;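 active = inhibition at or above 50% at 10 µM; inactive = inhibition below 50%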;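 also: firefly luciferase from ISG56 promoter only with Renilla not read in this screen; 0% = Sendai virus plus DMSO and 100% = medium plus DMSO without virus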). The conditions noted are these: HEK293 RL24 IRF3 luciferase reporter, at 10 µM, stronger effect = higher value. A general note: In a reporter assay the amount or activity of a reporter protein is the signal.

Assay [8] is described as follows: TLR3 IRF3 reporter activation blockers – cell-based, poly I:C stimulus, luciferase, 10K MLSCN set, primary screen (AID 602277;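 active = inhibition of the reporter signal at or above 50%; inactive = inhibition below 50%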). To be noted: HEK293-TLR3 RL24 IRF3 luciferase reporter, at 10 µM, stronger effect = higher value.

Molecules are shown by their SMILES. Activity calls are given as the source filed them.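 The calls were made as follows, unless noted: active = fluorescence slope higher than the sample average by over 3 SD (cut at about -0.22 in these data, passing the limit was not always enough); inactive = the rest.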

We go through 13 compounds from PubChem BioAssay.

As for `CCOc1ccc(-c2c(C#N)c(N)nc3c2c(=O)n(C)c(=O)n3C)cc1OC`, the cell count in assay [1] came out at 702. Further, the inhibition is -1.1% (inactive) in assay [1], -7.5% (inactive) in assay [3], 14.3% (inactive) in assay [7] and 16.4% (inactive) in assay [8]. Besides, the inhibition of aggregation in assay [2] was 7.8% (inactive). Moreover, the nuclei count in assay [2] turned out to be 108%; in assay [3], 103%. For the same compound, the fluorescence slope in assay [4] was -0.486 (inactive). In addition, the NADPH fluorescence slope in assay [5] is -5.7e-05 (inactive). Also, in assay [6], the slope was 0.00459 (inactive).

Take `CCNC(=O)CC1C(=O)N(c2ccccc2)C(=O)N1CCC(C)C` (stereo not drawn): the cell count in assay [1] was determined as 339. The inhibition in assay [1] was 2.8% (inactive); in assay [3], -62.6% (inactive); in assay [7], 8.08% (inactive); in assay [8], 31.4% (inactive). Besides, the inhibition of aggregation in assay [2] is 3.6% (inactive). Moreover, the nuclei count came to 104% in assay [2] and 97.9% in assay [3]. Besides, the fluorescence slope in assay [4] was -0.512 (inactive). In addition, the NADPH fluorescence slope in assay [5] is -3.8e-05 (inactive). In addition, the slope in assay [6] is 0.00552 (inactive).

On to `CC(C)C(=O)Nc1ccc2c(c1)nc1n2CCSC1`, for which, in assay [1], the cell count stood at 378. The inhibition is -2.5% (inactive) in assay [1], -3.7% (inactive) in assay [3], -12.7% (inactive) in assay [7] and -20.2% (inactive) in assay [8]. The inhibition of aggregation in assay [2] is -0.8% (inactive). Besides, the nuclei count in assay [2] was 113%; in assay [3], 109%. The fluorescence slope in assay [4] was -0.361 (inactive). Also, in assay [5], the NADPH fluorescence slope was 1.9e-05 (inactive). Besides, the slope in assay [6] was 0.00311 (inactive).

As for `CCn1c(SCc2nc3ccccc3c(=O)[nH]2)nnc1-c1cccnc1`, the cell count in assay [1] came out at 628. Also, the inhibition in assay [1] was -11.9% (inactive); in assay [3] it was -66.6% (inactive); in assay [7], 21.2% (inactive); in assay [8], 25% (inactive). The inhibition of aggregation in assay [2] is -9.6% (inactive). The nuclei count in assay [2] turned out to be 107%; in assay [3] it was 114%. Further, in assay [4], the fluorescence slope was -0.525 (inactive). Further, the NADPH fluorescence slope in assay [5] was 7.8e-06 (inactive). In assay [6], the slope is 0.00487 (inactive).

Turning to `Cc1cc(C(=O)CSc2nc3ccccc3[nH]2)c(C)n1C`, in assay [1], the cell count is 659. For the same compound, the inhibition in assay [1] was 5.3% (inactive); in assay [3], -82.7% (inactive); in assay [7], -46.8% (inactive); in assay [8], -155% (inactive). For the same compound, the inhibition of aggregation in assay [2] is 7.6% (inactive). Also, the nuclei count in assay [2] is 113%; in assay [3], 123%. In assay [4], the fluorescence slope was -0.59 (inactive). Further, the NADPH fluorescence slope in assay [5] is -5.2e-05 (inactive). Moreover, the slope in assay [6] was 0.00445 (inactive).

Turning to `CCN(CC)CCNC(=O)CCn1c(=S)[nH]c2cc3c(cc2c1=O)OCO3`, the cell count in assay [1] was determined as 380. For the same compound, the inhibition in assay [1] was -3% (inactive); in assay [3], 7.2% (inactive); in assay [7], -5.94% (inactive); in assay [8], 28.2% (inactive). In assay [2], the inhibition of aggregation was -16.9% (inactive). Moreover, the results for the nuclei count in assay [2] and in assay [3] were 99.9% and 114%, respectively. For the same compound, in assay [4], the fluorescence slope is -0.501 (inactive). In addition, the NADPH fluorescence slope in assay [5] is -2.4e-05 (inactive). Moreover, the slope in assay [6] was 0.00645 (inactive).

`Cc1cc(N2CCOCC2)nc2ccc(NC(=O)C3CCC(C)CC3)cc12` (stereo not drawn): the cell count in assay [1] is 434. The inhibition was -2.7% (inactive) in assay [1], -132% (inactive) in assay [3], -9.82% (inactive) in assay [7] and -31.3% (inactive) in assay [8]. Also, the inhibition of aggregation in assay [2] was -22.1% (inactive). The nuclei count in assay [2] was found to be 127%; in assay [3], 123%. Also, the fluorescence slope in assay [4] was -0.549 (inactive). Besides, in assay [5], the NADPH fluorescence slope is 1.5e-05 (inactive). Further, the slope in assay [6] was 0.00409 (inactive).

In the case of `COc1ccc(NC(=O)c2cc(C(C)C)on2)c(OC)c1`, the cell count in assay [1] worked out at 568. Moreover, the inhibition in assay [1] was -11.1% (inactive); in assay [3], 7.6% (inactive); in assay [7], -35.5% (inactive); in assay [8], -63.9% (inactive). Moreover, in assay [2], the inhibition of aggregation is 33.2% (inactive). In addition, the nuclei count in assay [2] came out at 100%; in assay [3], 107%. The fluorescence slope in assay [4] is -0.576 (inactive). The NADPH fluorescence slope in assay [5] is -1.2e-05 (inactive). Further, the slope in assay [6] is 0.00755 (inactive).

In the case of `Cc1cc2c(cc1C)C(=O)NC(C)(C)C2`, the cell count in assay [1] was found to be 417. Also, the inhibition in assay [1] is -1.1% (inactive); in assay [3], -20.1% (inactive); in assay [7], -1.09% (inactive); in assay [8], 0.395% (inactive). Further, in assay [2], the inhibition of aggregation is -12.1% (inactive). For the same compound, the nuclei count is 108% in assay [2] and 120% in assay [3]. The fluorescence slope in assay [4] is -0.375 (inactive). The NADPH fluorescence slope in assay [5] is 6.6e-05 (inactive). The slope in assay [6] was 0.01 (inactive).

In the case of `Cc1nc2c(-c3ccccc3)c(C)nn2c(C)c1CCC(=O)O`, in assay [1], the cell count was 586. In addition, the inhibition in assay [1] is 6.1% (inactive); in assay [3] it was -61.1% (inactive); in assay [7], 13.6% (inactive); in assay [8], 20% (inactive). In assay [2], the inhibition of aggregation was 8.1% (inactive). For the same compound, the nuclei count was 73% in assay [2] and 103% in assay [3]. The fluorescence slope in assay [4] was -0.492 (inactive). In addition, the NADPH fluorescence slope in assay [5] is -2.4e-05 (inactive). Further, the slope in assay [6] was 0.00603 (inactive).

Take `CCN1C(=O)Cc2cc(S(=O)(=O)N3CCOCC3)ccc21`: the cell count in assay [1] amounted to 675. For the same compound, the inhibition was -2.9% (inactive) in assay [1], -38.7% (inactive) in assay [3], 2.07% (inactive) in assay [7] and -4.25% (inactive) in assay [8]. The inhibition of aggregation in assay [2] is -11.1% (inactive). Also, the nuclei count stood at 121% in assay [2] and 98.4% in assay [3]. For the same compound, the fluorescence slope in assay [4] is -0.435 (inactive). Besides, the NADPH fluorescence slope in assay [5] is 2.6e-05 (inactive). For the same compound, the slope in assay [6] is 0.00585 (inactive).

As to `CCCCOC(=O)n1c(SCC(=O)N(CC)CC)nc2ccccc21`, the cell count in assay [1] was found to be 307. For the same compound, the inhibition was 5.3% (inactive) in assay [1], 10% (inactive) in assay [3], -15.8% (inactive) in assay [7] and -54.6% (inactive) in assay [8]. Further, the inhibition of aggregation in assay [2] was 1.4% (inactive). In addition, the nuclei count worked out at 107% in assay [2] and 106% in assay [3]. The fluorescence slope in assay [4] was -0.585 (inactive). In assay [5], the NADPH fluorescence slope is -3.7e-07 (inactive). Further, the slope in assay [6] is 0.00671 (inactive).

Regarding `CSc1oc(-c2ccccc2)nc1S(=O)(=O)c1ccc(F)cc1`, the cell count in assay [1] came to 417. Moreover, the inhibition is 8.3% (inactive) in assay [1], -45.5% (inactive) in assay [3], 16.4% (inactive) in assay [7] and 22.3% (inactive) in assay [8]. Further, the inhibition of aggregation in assay [2] is 1% (inactive). The nuclei count in assay [2] worked out at 101%; in assay [3], 107%. The fluorescence slope in assay [4] was -0.481 (inactive). In addition, the NADPH fluorescence slope in assay [5] was -3.1e-05 (inactive). In addition, in assay [6], the slope was 0.00494 (inactive).

As usually defined, the inhibition is the change of the read-out against control, counted positive when it falls.
